# Source: PubChem BioAssay (EPA / NIEHS)
# The source holds several records for some structures; these can differ, active in one and inactive in another. Activity calls are given as the source filed them. How the source made its calls: active means hit-call score of the fitted dose curve at least 0.9, where 1 is the maximum; inactive means score below 0.9.
# Read-out: BCL2L11 (gene 10018)
# Test: LTEA_HepaRG_BCL2L11: Life Technologies and Expression Analysis (LTEA) Assay for Bcl-2 (BCL2L11) gene using HepaRG (AID 2283473)
# Conditions: mRNA level, 48 h; actives raise or lower the signal
# Experimental: LTEA_HepaRG is a cell based, multiplexed-readout assay that uses HepaRG, a human liver cell line, with measurements taken at 48 hours after chemical dosing on a 96-well plate.LTEA_HepaRG_BCL2L11 is one of 102 assay component(s) measured in the LTEA HepaRG cell culture assay. It is a marker of Cell proliferation, survival, death.Data from the assay component LTEA_HepaRG_BCL2L11 was analyzed into 1 endpoint. This assay endpoint, LTEA_HepaRG_BCL2L11, was analyzed with bidirectional fitting relative to DMSO as the negative control and baseline of activity. Using a type of inducible reporter, measures of mRNA induction for gain or loss-of-signal activity can be used to understand regulation of transcription factor activity. To generalize the intended target to other relatable targets, this assay endpoint is annotated to the cell cycle intended target family, where the subfamily is Cell proliferation, survival, death.
# A total of 1060 chemcials from the ToxCast library were tested in eight-point concentration-response experiments. Cell culture and cytotoxicity assays were conducted at Thermo Fisher Scientific's Custom Services facility (Madison, WI). A single lot of human HepaRG cells (Thermo Fisher Scientific, Frederick, MD) was used for the cell culture experiments. 96-well format collagen type I coated plates of human HepaRG cells were prepared using established methods. Briefly, cryopreserved HepaRG cells were thawed, plated at a density of approximately 100,000 cells/well in HepaRG Thaw, Plate, and General Purpose media (HPRG770, Thermo Fisher Scientific), and incubated for 48 hours. 0.5% DMSO was selected as vehicle control to balance the requisite need of DMSO in HepaRG cultures to maintain differentiation (for example, baseline metabolism, proportions of hepatocytes vs. cholangiocytes), while enabling further hepatic receptor pathway activation (for example, PXR and CAR) in response to chemical exposure. 48 hours after plating, the culture medium was replaced with HepaRG Serum-Free Incudtion Media. Cells were exposed to each test chemical in duplicate and maintained in CO2 incubators for another 48 hours. Chemical plates were thawed to room temperature and 200x concentrations of treatment groups were prepared. 8-point conentration-reponse curves were made with the highest exposure at 100 uM, followed by half-log dilutions, all in 0.5% DMSO. Each test plate contained variouse controls, induction positive controls (1mM phenobarbital), cytotoxicity positive controls ([…] aflatoxin B1), vehicle controls (0.5% DMSO), and total lysis controls (0.5% DMSO). Cell morphology images were taken using an Essen IncuCyte FLR automated microscope, with six 96-well plates imaged in about 24 minutes. Images were captured and exported and JPEG files. Spent culture media was transfered to black-well plates for the LDH assay, and remaining media was sorted at -80 C for later use. Cells were treated with RLT buffer and frozen until shipped for gene expression analysis. Total RNA was isolated from the cell suspension in 75 uL of Buffer RLT (Qiagen, Germantown, MD 20874) by Quintiles/Expression Analysis (Durham, NC) using a custom isolation procedure. Total RNA from each plate well was transferred to a preamplification plate. Fluidigm's 96.96 Dynamic ArrayTM (Fluidigm, Amsterdam, the Netherlands) technology was used for gene expression analyses by quantitative reverse transcription polymerase chain reaction (qRT-PCR, performed by Quintiles/Expression Analysis, Durham, NC)89. Standard TaqManTM Assays (Applied Biosystems/ThermoFisher Scientific, Foster City, CA) were used to assess the expression of 93 genes selected based on their selectivity and sensitivity to important hepatic receptors known to be modulated by environmental chemicals; importance in human hepatocyte functionality; and hepatotoxicity. […]
Structure (SMILES),outcome,AC50
CC(C)(C)C(O)C(Oc1ccc(Cl)cc1)n1cncn1 (stereo not given),inactive,–
CC(C)OC(=O)Nc1cccc(Cl)c1,inactive,–
N#CN,inactive,–
Clc1ccccc1-c1nnc(-c2ccccc2Cl)nn1,inactive,–
CC(C)N(C(=O)COc1nnc(C(F)(F)F)s1)c1ccc(F)cc1,inactive,–
CC(C)(C)C(O)/C(=C\c1ccc(Cl)cc1Cl)n1cncn1 (stereo not given),–,79.8 µM (active)
Oc1ccc(Cl)cc1Cc1ccccc1,inactive,–
CCCN(CCOc1c(Cl)cc(Cl)cc1Cl)C(=O)n1ccnc1,–,12.7 µM (active)
CC1(C)C(C=C(Cl)Cl)C1C(=O)OC(C#N)c1ccc(F)c(Oc2ccccc2)c1 (stereo not given),inactive,–
CN1CSC(=S)N(C)C1,inactive,–
O=[N+]([O-])c1c(Cl)c(Cl)c(Cl)c(Cl)c1Cl,inactive,–
CCC(C)(NC(=O)c1cc(Cl)c(C)c(Cl)c1)C(=O)CCl (stereo not given),inactive,–
O=C1c2ccccc2C(=O)N1SC(Cl)(Cl)Cl,inactive,–
O=C(NC(=O)c1c(F)cccc1F)Nc1ccc(OC(F)(F)C(F)OC(F)(F)F)c(Cl)c1 (stereo not given),inactive,–
CCc1ccc(C(=O)NN(C(=O)c2cc(C)cc(C)c2)C(C)(C)C)cc1,inactive,–
O=[N+]([O-])/N=C1\NCCN1Cc1ccc(Cl)nc1,–,23.3 µM (active)
N#Cc1c(Cl)c(Cl)c(Cl)c(C#N)c1Cl,inactive,–
CCC(C)(C)C(=O)OC1=C(c2ccc(Cl)cc2Cl)C(=O)OC12CCCCC2,inactive,–
ClC1C(Cl)C(Cl)C(Cl)C(Cl)C1Cl (stereo not given),inactive,–
Oc1cc(Cl)ccc1Oc1ccc(Cl)cc1Cl,inactive,51 µM (active)

Structure (SMILES),outcome,AC50
CNC(=O)/C=C(\C)OP(=O)(OC)OC,inactive,–
CC[C@H](C)[C@H]1O[C@]2(C=C[C@@H]1C)C[C@@H]1C[C@@H](C/C=C(\C)[C@@H](O[C@H]3C[C@H](OC)[C@@H](O[C@H]4C[C@H](OC)[C@@H](O)[C@H](C)O4)[C@H](C)O3)[C@@H](C)/C=C/C=C3\CO[C@@H]4[C@H](O)C(C)=C[C@@H](C(=O)O1)[C@]34O)O2 (tested in a mixture with another compound),–,10.7 µM (active)
O=C(O)CCCOc1ccc(Cl)cc1Cl,inactive,–
C[C@H]1[C@H](c2ccc(Cl)cc2)SC(=O)N1C(=O)NC1CCCCC1,–,67.2 µM (active)
OCCOc1ccccc1,inactive,–
CCN(CC)C(=O)SCc1ccc(Cl)cc1,inactive,–
O=C(Nc1ccccc1)Nc1cnns1,inactive,–
CNC(=O)Oc1cccc(N=CN(C)C)c1,inactive,–
C#CCN1C(=O)COc2cc(F)c(N3C(=O)C4=C(CCCC4)C3=O)cc21,inactive,–
Cc1[nH]c(=O)n(C(C)(C)C)c(=O)c1Cl,inactive,–
CNC(=O)CSP(=S)(OC)OC,inactive,–
O=S1OCC2C(CO1)C1(Cl)C(Cl)=C(Cl)C2(Cl)C1(Cl)Cl (stereo not given),inactive,–
CCCN(CCC)c1c([N+](=O)[O-])cc(C(F)(F)F)cc1[N+](=O)[O-],inactive,–
O=C(O)C(F)(F)C(F)(F)C(F)(F)C(F)(F)C(F)(F)C(F)(F)C(F)(F)F,inactive,–
COP(=O)(OC)OC=C(Cl)Cl,inactive,–
COP(=S)(OC)Oc1ccc([N+](=O)[O-])cc1,inactive,–
CCOCN(C(=O)CCl)c1c(C)cccc1CC,–,67.5 µM (active)
O=S(=O)(O)C(F)(F)C(F)(F)C(F)(F)C(F)(F)C(F)(F)C(F)(F)C(F)(F)C(F)(F)F,inactive,–
CC1(c2ccc(Oc3ccccc3)cc2)OC(=O)N(Nc2ccccc2)C1=O (stereo not given),–,11.7 µM (active)
